The campaign covered roughly 50,000 compounds. About 800 (1.6%) showed an effect of 50% or more. Only a selection was taken, and strong results are over-represented in it overall.

Bcl-2-like protein 10 (Homo sapiens), sequence (Q9HD36 whole entry, looked up): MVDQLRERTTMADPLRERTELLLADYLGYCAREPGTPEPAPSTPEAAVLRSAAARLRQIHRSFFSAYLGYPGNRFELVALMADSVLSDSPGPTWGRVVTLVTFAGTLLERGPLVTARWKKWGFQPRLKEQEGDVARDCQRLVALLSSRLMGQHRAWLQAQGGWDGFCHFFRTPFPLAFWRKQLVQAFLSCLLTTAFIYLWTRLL

The assay concerns the target Bcl-2-like protein 10 (Homo sapiens) (UniProt Q9HD36). Put plainly: TR3 peptide-Bcl-B binding displacers, biochemical primary FP assay, phenotype converters (AID 1240).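 Further: 0% = Bcl-B with tracer peptide and DMSO and 100% = tracer peptide lacking Bcl-B.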 The conditions noted are these: GST-Bcl-B / FITC-TR3 peptide fluorescence polarization; stronger effect = higher value; compound at 3.75 mg/L. Background: Polarisation of emitted light reports the rotation of a fluorescent probe.
Take `COC(=O)c1ccc(C2C(C(=O)OC(C)C)=C(C)N=C3SCCC(=O)N32)cc1` (stereo not given): the displacement was 11.3%.
Next, `O=C(Cn1c2ccccc2c(=O)c2ccccc21)N/N=C/c1cc([N+](=O)[O-])ccc1N1CCCCC1`: -6.8%; `COc1cc2ccccc2cc1C(=O)Nc1cccc(-c2nc3cc(C)cc(C)c3o2)c1C`: 26.5%; `CCOC(=O)C1=C(c2ccccc2)N=c2s/c(=C\c3cccnc3)c(=O)n2C1c1cccc(OC)c1OC` (stereo not given): 5.1%.
Take `CN(C)c1ccc(/C=N/Nc2cc(N3CCOCC3)ncn2)cc1`: the displacement turned out to be -14.2%.
Regarding `CC(=O)N/C(=C\c1ccc(F)cc1)C(=O)NC(C(=O)O)C(C)C` (stereo not given), the displacement came to 81.8%.
Next, `Cc1cc(C)nc(SCC(=O)Nc2ccc(C)c(NC(=O)CSc3nc(C)cc(C)n3)c2)n1`: 23.5%.
For the compound `Cc1cccc(OCCn2cc(C=C3C(=O)NC(=S)NC3=O)c3ccccc32)c1`, the displacement amounted to 11.2%.
To `CCOC(=O)C1=C(C)N=c2s/c(=C\c3ccc(O)c(OC)c3)c(=O)n2C1c1ccc(C)cc1` (stereo not given) belongs 98.4%; to `O=c1c2ccccc2nc(SCc2ccccc2)n1Cc1ccccc1`, -0.7%; to `Cc1nc2c(sc3nc(C)c(C)c(C)c32)c(=O)o1`, 0%.
For `NC(=O)COc1ccc(/C=N/NS(=O)(=O)c2ccccc2)cc1`, the displacement came out at 0.2%.
Turning to `NC(=O)c1ccc(NC(=O)COc2ccccc2Cl)cc1`, the displacement is -2%.
To `CCn1c2ccccc2c2cc(/C=N/Nc3ccc([N+](=O)[O-])cc3)ccc21` belongs -7.5%; to `O=C(Cn1c2ccccc2c(=O)c2ccccc21)N/N=C/c1cc([N+](=O)[O-])ccc1N1CCCCCC1`, -7%.
Next, `O=C(COc1ccccc1[N+](=O)[O-])Nc1ccc2oc(-c3ccccc3Br)nc2c1`: 5.2%.
Next, `CCOC(=O)c1c(NC(=O)CC2Nc3ccccc3NC2=O)sc(C)c1C` (stereo not given): -9.5%.
As to `COc1ccccc1OCC(=O)Nc1ccc2c(c1)OCCO2`, the displacement came to 2.2%.
Take `C=CCN1C(=O)/C(=C\c2ccc(OCc3ccc(Br)cc3)c(OC)c2)SC1=S`: the displacement turned out to be -11.3%.
To `CCC(c1ccccc1)c1nnc(NC(=O)Nc2cccc(Cl)c2)s1` (stereo not given) belongs -0.8%; to `Cc1ccc2nc(/C(C#N)=C\c3cc(Br)ccc3OC(C)C)[nH]c2c1`, 13.1%; to `O=c1ccc([N+](=O)[O-])ccc1Nc1ccccn1`, 58.1%.
Next, `CCOc1cccc(-c2cc(C(=O)N3CCCCCC3)c3ccccc3n2)c1`: -10.2%.
To `CCOC(=O)c1c(NC(=O)c2ccc(Cl)cc2)sc2ccccc12` belongs 39.1%.
As to `COC(=O)C(C)Oc1cc2oc(=O)cc(-c3ccccc3)c2cc1Cl` (stereo not given), the displacement is 10.3%.
To `CCOC(=O)C1=C(C)N=c2s/c(=C/c3cccc([N+](=O)[O-])c3)c(=O)n2C1c1ccccc1Cl` (stereo not given) belongs 10.2%.
Next, `CNc1cc([N+](=O)[O-])ccc1N/C=C\C(=O)c1ccc2c(c1)OCO2`: 97.2%; `CCc1cc2c(=O)c(-c3nc4ccccc4s3)coc2c(CN2CCOCC2)c1O`: 1%; `COC(=O)CN1C(=O)/C(=C/c2ccc(OCc3ccc(Cl)cc3)c(OC)c2)SC1=S`: 87.2%.
As for `O=c1c2ccccc2nc(/C=C/c2ccc3c(c2)OCO3)n1-c1cccc2ccccc12`, the displacement worked out at 78.1%.
To `COc1ccccc1N1C(=O)c2cccc3c(N4CCCC4)ccc(c23)C1=O` belongs 102%.
To `COc1ccc(C)cc1NC(=O)CN(Cc1ccccc1)S(=O)(=O)c1ccc(OC)c(OC)c1` belongs -46.5%.
On to `COc1ccc(N(CC(=O)NC(C)c2ccccc2)S(=O)(=O)c2ccccc2)cc1` (stereo not given), for which the displacement was found to be 5.7%.
Next, `COc1cc(/C=C2\C(=O)NN(c3ccccc3)C2=O)cc(OC)c1OC`: -6.6%; `C=CCN1C(=O)/C(=C\c2ccccc2OCc2ccc(Cl)cc2)SC1=S`: 23.3%; `CC1CN(C(=O)c2ccccc2C(=O)c2ncc[nH]2)CC(C)O1` (stereo not given): -0.9%.
To `Cc1cccc(C(=O)Nc2ccc3oc(-c4ccc(N(C)C)cc4)nc3c2)c1` belongs 35.7%.
Next, `COc1ccc(/C=C2/N=C(c3ccc(C)cc3)OC2=O)cc1Br`: 127%.
Regarding `CCOc1ccccc1NC(=O)C1CN(S(=O)(=O)c2ccccc2)CCN1S(=O)(=O)c1ccccc1` (stereo not given), the displacement came out at 11.2%.
To `NC(=O)SCC(=O)Nc1ccccc1O` belongs 4.9%; to `Cc1ccc(N2C(=O)NC(=O)/C(=C\c3ccc(-c4cccc([N+](=O)[O-])c4)o3)C2=O)cc1`, -5.9%; to `COc1ccc(N/C=C/C(=O)c2ccco2)cc1`, 11.7%.
Next, `CCCCOc1ccc2c3c(cccc13)C(=O)c1ccccc1-2`: 176%; `C/C(=N/NC(=O)c1cccnc1)c1cc(O)ccc1O`: -12%.
Next, `CC(=O)NC1=NC(=O)/C(=C\c2ccc(N(C)C)c(Br)c2)S1`: -39.2%; `CCc1ccc(OCC(=O)Nc2ccc(-c3nc4cc(C)c(C)cc4o3)c(O)c2)cc1`: 118%.
For `Cn1c(/C=C/c2c[nH]c3ccccc23)nc2ccccc2c1=O`, the displacement amounted to 108%.
To `CCCOc1cccc(C(=O)Nc2ccc(I)cc2Cl)c1` belongs 10.7%; to `CCc1ccccc1NC(=O)c1c(NC(=O)c2ccccc2)sc2c1CCC2`, -15.6%; to `O=C1c2ccccc2-c2onc3ccc(NC4CCCCC4)c1c23`, 59.4%.
Next, `COc1ccc(-c2nc(-c3cc(OC)c(OC)c(OC)c3)no2)cc1OC`: -5.7%; `O=C1N/C(=N/N=C/c2ccccc2O)SC1Cc1ccccc1` (stereo not given): 1.4%; `COc1ccc(NC(=O)CN2C(=O)/C(=C/c3cccc(Br)c3)SC2=S)cc1`: 11.6%.
Next, `CCOC(=O)C1=C(C)N=c2s/c(=C\c3ccc(N(C)C)o3)c(=O)n2C1c1ccc(F)cc1` (stereo not given): -22.6%; `CC(=O)c1cccc(N2C(=O)C3CCCCC3C2=O)c1` (stereo not given): -12.9%.
Take `Cc1ccc(C)c(N2C(=O)C3C4C=CC(C4=C4CCCC4)C3C2=O)c1` (stereo not given): the displacement amounted to 3.8%.
Turning to `O=C1NC(=O)N(c2ccccc2)C(=O)/C1=C\c1ccc(-c2ccc([N+](=O)[O-])cc2)o1`, the displacement turned out to be 130%.
Next, `O=c1/c(=C\c2ccccc2OS(=O)(=O)c2ccc3ccccc3c2)sc2nc3ccccc3n12`: 4.6%.
Next, `O=C(Nc1ccc(Br)cc1)C1C(c2ccccc2)=C1c1ccccc1`: -6.7%; `COc1ccc(OCC(O)Cn2c(C)nc3ccccc32)cc1` (stereo not given): -22.4%; `O=C1OC(c2ccccc2F)=N/C1=C\c1ccc(Br)cc1`: 9%.
Consider `COc1cc2c(cc1NS(=O)(=O)c1ccc([N+](=O)[O-])cc1)oc1ccccc12`, for which the displacement turned out to be -2.9%.
Take `S=C1NC(c2ccccc2)=NCN1c1ccccc1`: the displacement amounted to 1.8%.
Turning to `O=C(NC(=S)Nc1ccc(N2CCCCC2)c(Cl)c1)c1ccco1`, the displacement is -7.1%.
With `O=c1c2c(nc3cc(-c4ccccc4)[nH]n13)CCS2`, the displacement was -12.6%.
With `O=c1[nH]c(=O)n(-c2ccc(Cl)cc2)c(O)c1C=Nc1cccc(F)c1`, the displacement was 10%.
Turning to `Cc1cc([N+](=O)[O-])ccc1-c1ccc(C(=O)Nc2ccc3oc(-c4ccccc4)nc3c2)o1`, the displacement is 116%.
As for `O=C1c2ccccc2C(=O)c2c1cc(NC1CCCCC1)c1nsnc21`, the displacement turned out to be 15.8%.
To `CC1(C)Cc2ccccc2-c2nnc(-c3cccs3)n21` belongs -8.6%; to `Cc1ccc(/C=C2\SC(=S)N(c3ccc(C)c(C)c3)C2=O)o1`, 14.9%; to `COc1ccccc1N1C(=O)C2C(C1=O)C1C=CC2C12CC2` (stereo not given), 15.1%.
Next, `O=C(NC1CCCCC1)c1ccc([N+](=O)[O-])cc1`: 0.7%.
Next, `CC(C)(C)C1CCc2c(sc(NC(=O)c3ccccc3)c2C(N)=O)C1` (stereo not given): 37%.
With `CCN1CCc2c(sc(NC(=O)Nc3ccc(Cl)cc3)c2C(N)=O)C1`, the displacement was 21.3%.
Take `Cc1nnc(C)n1/N=C/c1ccc(O)c(O)c1`: the displacement is 15.9%.
In the case of `O=C(Nc1cc(NC(=O)c2ccccc2)cc(C(=O)Nc2nccs2)c1)c1ccccc1`, the displacement is 4.4%.
Take `CCOC(=O)NC12CC3CC(C1)CC(C(F)(F)F)(C3)C2`: the displacement was 3.2%.
Next, `Cc1ccccc1OCCOc1cccc(/C=C2/SC(=S)N(C)C2=O)c1`: 1.2%; `COC1C(C)=C(c2ccccc2F)C(=O)N1Cc1ccccc1` (stereo not given): 14.3%; `O=C(CSc1nc2ccc([N+](=O)[O-])cc2s1)N1CCOCC1`: 1.4%.
Next, `Cc1[nH]n(-c2ccc([N+](=O)[O-])cc2)c(=O)c1C=NC1CCCCC1`: -1.9%; `C=CCSc1nc(C)c2cc(OCC)ccc2n1`: 7.4%; `O=c1/c(=C/c2ccc([N+](=O)[O-])cc2)sc2nc3ccccc3n12`: 86.7%.
Next, `O=C1/C(=C/c2ccc(Br)o2)SC(=S)N1c1cccc(C(F)(F)F)c1`: 21.6%.
Regarding `O=C(N/N=C/c1cccs1)C1CC(=O)N(c2ccc(Cl)cc2)C1` (stereo not given), the displacement is -9.3%.
To `CCOC(=O)c1c(NC=O)sc2c1CCC2` belongs -2.1%; to `COc1ccccc1/C=C1\SC(=S)N(CCC(=O)NNC(=O)c2ccccc2O)C1=O`, 14.7%.
To `COc1cc(/C=C2/C(=N)N3N=C(C(C)C)SC3=NC2=O)cc(Cl)c1OCCOc1ccccc1` belongs -39%; to `O=C(Nc1c(C(=O)Nc2cccc(Cl)c2)cnn1-c1ccccc1)c1ccccc1Cl`, 83%; to `COc1ccc(/C=C2\SC(=S)N(c3ccc(F)cc3)C2=O)cc1OC`, 105%.
Regarding `CC(=O)Nc1nonc1-c1nc2ccccc2n1Cc1ccccc1`, the displacement is 49.8%.
In the case of `CCc1ccc(-n2c(C)cc(/C=C3/SC(=S)NC3=O)c2C)cc1`, the displacement is 63%.
Take `C=CCN1C(=O)/C(=C\c2ccccc2)C(C(=O)OC)=C1C`: the displacement is -2.2%.
As to `CCc1ccc(C(=O)CC2(O)C(=O)Nc3ccc(Br)cc32)cc1` (stereo not given), the displacement was 2.3%.
Take `COc1cccc(OCCOc2cccc(/C=c3\sc4nc5ccccc5n4c3=O)c2)c1`: the displacement was 4.4%.
